Reference: PubChem BioAssay

Test system: Lefty1
Experiment: Lefty1 protein binding to printed compounds – biochemical, small-molecule microarray, 635/667 nm fluorescence, primary screen (AID 1139)
Details: fluorescence 635/667, higher = more signal

Compound	composite z-score
Cc1ccc(S[C@]2(C(=O)NC3CC3)CC(=O)N(Cc3cc(C(F)(F)F)cc(C(F)(F)F)c3)[C@@H]2c2ccc(CO)cc2)cc1	0.821
O=C/C=C/c1ccccc1Cl	-0.239
COC(=O)[C@@]1(Cc2ccccc2N=[N+]=[N-])N=C(c2ccc(OCCCO)cc2)O[C@H]1c1ccccc1CN=[N+]=[N-]	-0.213
COC(=O)C(CC#Cc1ccc2c(c1)[C@]1(C(=O)N2)[C@H](C(=O)N2CCCCCCC2)[C@H]2C(=O)O[C@H](c3ccccc3)[C@H](c3ccccc3)N2[C@@H]1c1ccc(O)cc1)C(=O)OC	-0.227
C=CCC(OC(C)=O)[C@@H]1[C@@H](N(Cc2cccc3ccccc23)C(=O)c2ccc(C)cc2)c2cc(OCCCO)ccc2N1C(=O)c1ccc(-c2ccccc2)cc1 (stereo not given in full)	-0.0451
CCOC(=O)C[C@H]1[C@H](OC(=O)c2ccccc2-c2ccccc2)[C@@H](NC(=O)C2CCCCC2)c2cc(OCCCO)ccc2N1C(=O)c1ccccc1	0.845
CC(C)CNC(=O)[C@@]1(C)c2ccccc2C(=O)N(Cc2ccc(OC(F)(F)F)cc2)[C@H]1c1ccc(CO)cc1	-1.43
C=CC[C@]1(C(=O)O)N=C(c2ccc(OCCCO)cc2)O[C@H]1c1ccccc1	-1.09
O=C1OCC=C[C@H]2OC34C=CCN(Cc5ccccc5)C(=O)[C@H]3N(CCO)C(=O)[C@@H]4[C@@H]12 (stereo not given in full)	0.0323
CO[C@@H]1COC(=O)CC=C[C@@H](C)[C@H](OC)COC(=O)CC=C[C@H]1C	0.712
CO[C@H]1COC(=O)[C@@H](C)COC(=O)[C@H](Cc2ccccc2)NC(=O)CC=C[C@H]1C	1.27
CN(C)c1ccc(C(O)C2C=CC3C(=O)NC(=O)C3N2Nc2ccc(Cl)cc2Cl)cc1 (stereo not given)	-0.345
COc1ccc([Si](C)(C)[C@H]2[C@H](CCO)O[C@@]3(C(=O)N(Cc4ccccc4)c4ccc(N5C(=O)c6cccc7cccc5c67)cc43)[C@@H]2C)cc1	-0.297
CO[C@@H]1COC(=O)CC=C[C@H](C)COC(=O)[C@H](Cc2ccccc2)NC(=O)CC=C[C@H]1C	1.54
CCOC(=O)C[C@H]1[C@H](OC(=O)Cc2ccc3c(c2)OCO3)[C@@H](NC(=O)CC(C)C)c2cc(OCCCO)ccc2N1C(=O)c1ccccc1	0.492
CO[C@@H]1COC(=O)[C@H](COCc2ccccc2)NC(=O)CC=C[C@@H](C)[C@H](OC)COC(=O)[C@H](COCc2ccccc2)NC(=O)CC=C[C@H]1C	0.886
CC/C=C/C(=O)N(C[C@@H]1CCCO1)[C@@H]1CC(C(=O)NCCO)=C[C@H](Oc2c(I)cc(CO)cc2OC)[C@H]1O	0.0903
CCC1=C2CN(Cc3ccccc3Br)[C@@H]([C@@H](O)Cc3ccccc3)C2C=CCC1 (stereo not given in full)	1.25

Compound	composite z-score
CC(=O)NCCCC[C@@H]1NC(=O)[C@@H]2C[C@H](C(=O)NCCCCCNC(=O)CS)[C@H](c3ccc(O)cc3)N2C1=O	1.4
C=C(C)[C@@H]1CC=C(C(O)C2C=CC3C(=O)NC(=O)C3N2Nc2ccccn2)CC1 (stereo not given in full)	1.75
CCCC=C(CCC)[C@@H](NC(=O)c1ccc(C(F)(F)F)cc1)c1ccccc1	0.0969
CO[C@@H]1COC(=O)[C@H](C)NC(=O)CC=C[C@@H](C)[C@H](NS(=O)(=O)c2ccc(C)cc2)COC(=O)CC=C[C@@H]1C	-0.0101
COC(=O)C1=C(C)N(Cc2ccccc2)c2c(C(=O)OC)c(C(=O)OC)c(C(=O)OC)c(=O)n2[C@@H]1c1ccccc1	0.27
CO[C@H]1COC(=O)[C@@H](Cc2ccccc2)NC(=O)[C@@H](C)COC(=O)CC=C[C@@H]1C	1.01
CC(C)NC(=O)[C@@]1(Cc2ccccc2I)c2ccccc2C(=O)N(C2CCCCC2)[C@H]1c1ccc(CO)cc1	0.227
COc1ccc([Si](C)(C)[C@H]2[C@H](CC(=O)N3Cc4ccccc4C[C@H]3CO)O[C@@]3(C(=O)N(Cc4cccc(N5CCOC5=O)c4)c4ccccc43)[C@@H]2C)cc1	1.24
O=C1NC(=O)C2C1C=CC(C(O)C=Cc1ccc([N+](=O)[O-])cc1)N2Nc1ccccn1 (stereo not given)	0.509
CO[C@H]1COC(=O)CC=C[C@H](C)[C@@H](OC)COC(=O)CC=C[C@@H]1C	0.817
COc1cc(Cc2cc3c(c(CCc4ccccc4)n2)[Si](C(C)C)(C(C)C)OC3)cc(OC)c1OC	0.48
NC(=O)NCC#Cc1ccc2c(c1)[C@]1(C(=O)N2)[C@H](C(N)=O)[C@H]2C(=O)O[C@H](c3ccccc3)[C@H](c3ccccc3)N2[C@@H]1c1ccccc1OCCO	0.472
COCCOC(=O)N1C(=O)[C@@]2(c3cc(C#CCNC(N)=O)ccc31)[C@H](C(=O)N1CCCCCCC1)[C@H]1C(=O)O[C@H](c3ccccc3)[C@H](c3ccccc3)N1[C@@H]2c1ccccc1OCCO	1.21
C=CCC(OC(C)=O)[C@@H]1[C@@H](N(Cc2ccc(-c3ccccc3)cc2)C(=O)c2ccc(-c3ccccc3)cc2)c2cc(OCCCO)ccc2N1C(=O)Cc1ccc(OC)cc1 (stereo not given in full)	0.0287
C[C@H]1C2[C@H](Cc3ccccc3)NC(=O)[C@]23C(=O)N[C@H](Cc2ccccc2)C(=O)N[C@@H](Cc2ccccc2)C(=O)NC/C=C\C/C=C/C3[C@@H]2O[C@]12C (stereo not given in full)	-0.0066
CCOC(=O)C1=C[C@@H](c2ccccc2)N(S(=O)(=O)c2ccc(C)cc2)[C@H]1c1ccc(F)cc1	0.207
CC(C)[Si](OCCCNS(=O)(=O)c1ccc(Br)cc1)(C(C)C)C(C)C	0.513
